This is an account of results in PubChem BioAssay (NCATS).

The subject of this assay is Zika virus NS2B-NS3 protease. Description: Primary screen GU AMC qHTS for Zika virus inhibitors (AID 1347154). Note: nearly all actives have a fitted effect of over 70% in size. Summed up:
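Unlinked Zika NS2B hydrophilic domain–NS3 protease complex at 25 nM in 10 mM Tris-HCl pH 8.0, 0.01% Tween 20, with an AMC peptide substrate. Fluorescence change (340/450 nm) over 15 min at room temperature, normalized to controls, fitted to 4-parameter Hill.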

Records with an inconclusive call do not appear. Where a call stands in place of a potency, no number is given. Calls of active or inactive are those of the source. Calls come from the whole dose curve; as a rule, active = well fitted inhibition curve with a large enough effect; inconclusive = small, poorly fitted or top-dose-only effect; inactive = flat fitted curve, though single readings scatter.

As to `C#C[C@]1(O)CC[C@@H]2[C@@H]3CCC4=CC(=O)CC[C@@H]4[C@H]3CC[C@@]21CC`, the Potency result is “inactive”.
As to `C[C@](Cc1c[nH]c2ccccc12)(NC(=O)OC1C2CC3CC(C2)CC1C3)C(=O)NC[C@H](NC(=O)CCC(=O)O)c1ccccc1` (stereo partly drawn), the Potency entry is “inactive”.
Under `CCOc1cc2c(c(F)c1OCC)C(=N)N(CC(=O)c1cc(N3CCOCC3)c(OC)c(C(C)(C)C)c1)C2` stands “inactive”; under `C[C@H](O)[C@@H]1C(=O)N2C(C(=O)O)=C(S[C@@H]3CN[C@H](CNS(N)(=O)=O)C3)[C@@H](C)[C@@H]12`, “inactive”.
Consider `Cc1cn([C@@H]2O[C@H](CO)[C@@H](O)[C@H]2F)c(=O)[nH]c1=O`, for which the Potency result was “inactive”.
For the compound `C[C@@H]1CC[C@@]2(OC1)OC1CC3C4CC=C5CC(O)CCC5(C)C4CCC3(C)C1[C@@H]2C` (stereo partly drawn), the Potency entry was “inactive”.
Under `CCCc1nc(C(C)(C)O)c(C(=O)O)n1Cc1ccc(-c2ccccc2-c2nn[nH]n2)cc1` stands “inactive”; under `O=C(O)[C@H](CC(=O)N1C[C@@H]2CCCC[C@H]2C1)Cc1ccccc1`, “inactive”.
For `O=C(CCCCCCC(=O)Nc1cccnc1)NO`, the Potency entry is “inactive”.
`NC(=NCCCCCCN=C(N)N=C(N)Nc1ccc(Cl)cc1)N=C(N)Nc1ccc(Cl)cc1`: the Potency entry was “inactive”.
`C[C@@H]1[C@H](C)CC[C@]2(C(=O)O)CC[C@]3(C)C(=CC[C@@H]4[C@@]5(C)C[C@@H](O)[C@H](O)[C@@](C)(CO)[C@H]5CC[C@]43C)[C@@H]12`: the Potency result is “inactive”.
With `O=C(O)CCCCCC(=O)NN=C1CCCC1` the entry was “inactive”; with `COC(=O)[C@@H]1CC2=CC(=O)CC[C@]2(C)[C@@]23O[C@@H]2C[C@@]2(C)[C@H](CC[C@@]24CCC(=O)O4)[C@@H]13`, “inactive”.
